Results from PubChem BioAssay (NCI).
About 83,000 compounds went through this panel and 20% of them were active in at least one assay; those are over-represented in the sample as a whole.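 96-well plates, one dose, 48 hours. Percent growth reported; active if below 10.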 Activity calls are given as the source filed them.

What follows are molecules tested on CAKI-1 renal (assay: NCI-60 one-dose screen, 48 h (100 = growth as untreated, 0 = no growth, -100 = all killed)). Conditions: 10 µM.
Procedure: Growth inhibition of the CAKI-1 human tumor cell line is measured as a screen for anti-cancer activity. Cells are grown in 96 well plates and exposed to the test compound for 48 hours. Compounds are tested at a single concentration, which is 10^-5 M for most compounds. The reported endpoint is percent growth (GI% or GIPRCNT), where numbers from 0 - 100% represent growth inhibition, and numbers from -100% - 0 represent cell death. For example, a value of 40 represents 60% growth inhibition. A value of 0 means no net growth occurred over the course of the experiment. A value of -40 indicates 40% of cells at the beginning of the experiment died by the end of the experiment. A value of -100 means all cells are dead at the end of the experiment.
NCI-60 Human Tumor Cell Lines Screen was performed using the standard one-dose NCI protocol, which is described in more detail at https://dtp.cancer.gov/discovery_development/nci-60/default.htm.
Compounds with GIPRCNT values below 10 were considered active. Activity score was based on GIPRCNT using the following formula: […]
Score is 0 for GIPRCNT values of 100 or above, 50 for GIPRCNT values of 0, and 100 for GIPRCNT values of -100.

| Compound | growth |
| --- | --- |
| CC(CCC(=O)O)[C@H]1CCC2C3C(=O)C[C@@H]4CC(=O)CC[C@]4(C)C3CC(=O)[C@@]21C (stereo not given in full) | 84.7% (inactive) |
| Cc1ccc2nc(-c3ccc(-n4on4-c4ccc(/C=C/c5ccc(-n6on6-c6ccc(-c7nc8ccc(C)cc8s7)cc6)cc5S(=O)(=O)O)c(S(=O)(=O)O)c4)cc3)sc2c1 | 106% (inactive) |
| CCN(CC)CC(=O)Nc1c(C)cccc1C | 94.3% (inactive) |
| Cc1ccc(-c2nc3c(N=Nc4ccc(S(N)(=O)=O)cc4)c(N)nn3c(N)c2C#N)cc1 | 41% (inactive) |
| CN(C)CCS(=O)(=O)Nc1cc(-c2ccc3ncnc(Nc4ccc(F)c(Cl)c4)c3c2)cnc1Cl | -30.6% (active) |
| COc1cc([C@@H]2c3cc4c(cc3C(OC3O[C@@H]5COC(C)O[C@H]5[C@H](O)[C@H]3O)C3COC(=O)[C@@H]32)OCO4)cc(OC)c1O (stereo not given in full) | 9.12% (active) |
| O=C(CSc1nnc(-c2cc3c([nH]c4ccccc43)c(-c3cccc(O)c3)n2)n1-c1ccccc1)c1ccccc1 | 45.5% (inactive) |
| O=C(Nc1ccc(-n2ccc3c(NC(=O)c4ccccc4)ncnc32)cc1)Nc1cccc(Cl)c1Cl | -26% (active) |
| CC(=O)N1N=C2N(Cc3ccccc3)C(=O)c3c(sc4c3CCCC4)N2C1c1cn(-c2ccccc2)nc1-c1ccc(Cl)cc1 (stereo not given) | 101% (inactive) |
| O=C(Nc1ccc(-n2cc(-c3ccncc3)c(-c3ccc(O)c(Cl)c3)n2)cc1)c1ccc(Cl)c(Cl)c1 | 18.6% (inactive) |
| O=C1COc2ccccc2C(=O)N1CCCCN1CCCCC1 | 103% (inactive) |
| CC(=O)Nc1ccc(OC(=O)c2ccccc2O)cc1 | 91.3% (inactive) |
| CN(CCNCc1ccccn1)CCNCc1ccccn1 | -42% (active) |
| NCC(=O)NS(=O)(=O)OC[C@H]1O[C@@H](n2cnc3c(N)ncnc32)[C@H](O)[C@@H]1O | 5.11% (active) |
| Cc1cn(-c2cc(C(=O)Nc3cccc(-n4ccc5c(NC(=O)c6ccccc6)nccc54)c3)cc(C(F)(F)F)c2)cn1 | 2.7% (active) |
| CCN(CC)CCN1C(=O)c2c(c3c4ccccc4[nH]c3c3[nH]c4ccccc4c23)C1=O | 87.9% (inactive) |
| OC[C@@H](O)C(O[C@@H]1O[C@H](CO)[C@H](O)[C@H](O)[C@H]1O)[C@H](O)[C@@H](O)CO (stereo not given in full) | 92.9% (inactive) |
| Cc1ccc[n+](CC(=O)c2cccc3ccccc23)c1 | 100% (inactive) |
| CC(=O)c1ccc2c(c1)C1C=CCC1[C@H](c1cc3c(cc1Br)OCO3)N2 (stereo not given in full) | 20.3% (inactive) |
| O=C(Nc1cccc(-n2ccc3c(NC(=O)c4ccccc4)ncnc32)c1)Nc1ccc(Cl)c(C(F)(F)F)c1 | 18.1% (inactive) |

| Compound | growth |
| --- | --- |
| O=C(Nc1ccc(-n2cc(-c3ccncc3)c(-c3ccc(O)c(Cl)c3)n2)cc1)c1cc(Cl)cc(Cl)c1 | 45.8% (inactive) |
| O=[N+]([O-])c1cccc(C2c3ccccc3Oc3ccccc32)c1 | 72.4% (inactive) |
| COc1ccc(-c2nn(-c3ccc(NC(=O)Nc4ccc(Cl)c(C(F)(F)F)c4)cc3)cc2-c2ccncc2)cc1Cl | -18.8% (active) |
| COc1ccc(-c2nn(-c3cccc(Cl)c3)cc2-c2cc(-c3ccc(Br)cc3)[nH]c(=O)c2C#N)cc1 | 82.9% (inactive) |
| CCOC(=O)c1[nH]c(-c2ccc(Cl)cc2)cc1-c1cccnc1 | 28.3% (inactive) |
| CN[C@@H](CCCNC(N)=NC/C=C(/C)CCC=C(C)C)C(=O)N(C)[C@@H](CCCNC(N)=NCC=C(C)C)C(=O)N[C@H](C)[C@H](OS(=O)(=O)O)c1ccc(OS(=O)(=O)O)c(COS(=O)(=O)O)c1 | 106% (inactive) |
| O=C(NCCNc1nccc(-c2c(-c3cccc(O)c3)nc3sccn23)n1)c1ccccc1 | 87.9% (inactive) |
| O=C(Nc1ccc(-n2ccc3c(NC(=O)c4ccccc4)ncnc32)cc1)Nc1ccc(Cl)c(C(F)(F)F)c1 | -36.8% (active) |
| COc1ccc(OCC(O)CN2CCN(c3ccc(Cl)cc3)CC2)cc1 (stereo not given) | 79.9% (inactive) |
| COc1cccc(-c2nc3sccn3c2-c2ccnc(NCCNC(=O)Nc3cccc(C(F)(F)F)c3)n2)c1 | 40% (inactive) |
| CCCCOc1nc2ccc(Cl)cc2cc1/C=C/C(=O)/C=C/c1ccc(Cl)cc1 | 98.1% (inactive) |
| CSc1ccc(C(=O)C[n+]2cccc(C)c2)cc1 | 102% (inactive) |
| O=C(/C=C/c1ccco1)c1cccc(Nc2nc(Nc3ccccc3)nc(Nc3ccccc3)n2)c1 | 92.8% (inactive) |
| COc1ccc(-c2[nH]c3ccccc3c2/C=C(\C#N)S(=O)(=O)c2ccccc2)cc1 | -14.3% (active) |
| COc1cc(-c2nc(SCC(=O)Nc3ccc(C(C)=O)cc3)[nH]c(=O)c2C#N)cc(OC)c1OC | 61.5% (inactive) |
| COc1cccc(-c2nc3sccn3c2-c2ccnc(NCCNC(=O)c3ccccc3)n2)c1 | 84.4% (inactive) |
| COc1ccc(-c2nnc(NC(=O)CN3CCN(c4cc5c(cc4F)c(=O)c(C(=O)O)cn5C4CC4)CC3)s2)cc1OC | 104% (inactive) |
| CCCCNc1cc(C(=O)O)cc(S(N)(=O)=O)c1Oc1ccccc1 | 89.3% (inactive) |
| COc1ccc(-c2nn(-c3ccc(NC(=O)c4cc(Cl)cc(Cl)c4)cc3)cc2-c2ccncc2)cc1Cl | 7.27% (active) |
| O=C(Nc1ccc(-n2ccc3c(NC(=O)c4ccccc4)nccc32)cc1)c1cccc(C(F)(F)F)c1 | 19.4% (inactive) |
